Laboratory results reported in PubChem BioAssay AID1159580 (chemical genetic matrix, 2015).
The whole screen tested about 5,500 compounds, of which about 2,000 (36%) were called active. About 18% were inconclusive and are not listed. Rule as the data show it: active = normalized growth mostly below about 0.91 (no sharp cut-off); inconclusive = no clear call, values can overlap the other calls; inactive = mostly above about 0.92. Some of the results follow.

Assay: chemical genetic growth profiling, strain panel (AID 1159580);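 also: tested at 20 µM; growth read once vehicle control cultures reached saturation at 30 °C; 1 = growth at the plate median or of vehicle wells; lower values mean less growth of the strain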
Details: S. cerevisiae deletion strains, growth OD

Measured: normalized growth

COC1C(O)C(C)OC(O[C@H]2CC[C@]3(C=O)C4C(CC[C@]3(O)C2)[C@@]2(O)CC[C@H](C3=CC(=O)OC3)[C@@]2(C)C[C@H]4O)C1O (stereo partly drawn)
inactive: locus YHR030C, strain SLT2, stronger effect = lower value 1.07 | locus YHR079C, strain IRE1, stronger effect = lower value 1.08 | locus YJL095W, strain BCK1, stronger effect = lower value 1.04 | locus YJR066W, strain TOR1, stronger effect = lower value 0.979 | locus YLR113W, strain HOG1, stronger effect = lower value 0.968 | locus YNL183C, strain NPR1, stronger effect = lower value 0.988 | locus YOR231W, strain MKK1, stronger effect = lower value 1.01 | locus YPL256C, strain CLN2, stronger effect = lower value 1.12
